# High-throughput results as filed in PubChem BioAssay.
# Sampled rows, rich in hits. Any-hit rate of the full collection: about 3.6%.
# A3G deaminase = APOBEC3G DNA deaminase inhibitors, primary screen, biochemical, fluorescence, single-stranded DNA substrate, uHTS | DNA dC->dU-editing enzyme APOBEC-3G (Homo sapiens), Q9HC16 | recombinant A3G, ssDNA deamination FAM/TAMRA fluorescence | inhibition, % at 20 µM | hit rate 0.28% among 330,000;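 active means inhibition of at least 40% at 20 µM, with no more than 30% in the related APOBEC3A deaminase screen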;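 further: plate controls were DMSO wells with A3G for no effect and wells lacking A3G enzyme for full effect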
# Wnt bcat act = Wnt/beta-catenin pathway activators, primary screen, cell-based, plate reader, single point; Wnt/beta-catenin reporter cell assay, activator; activation, % at 9.35 µM; hit rate 1.2% among 300,000; AID 743398, 2014; in the data active means activation above about 30%, passing the limit was not always enough; inconclusive means no clear call, values can overlap the other calls;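 further: 0% = neutral control wells and 100% = positive control wells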
# APOBEC3A inh = APOBEC3A ssDNA deaminase inhibitors, primary screen, selectivity assay for APOBEC3G inhibitor project, biochemical, FAM/TAMRA oligo cleavage fluorescence; hit rate 0.41% among 330,000; recombinant A3A, FAM/TAMRA ssDNA deamination fluorescence; DNA dC->dU-editing enzyme APOBEC-3A (Homo sapiens), P31941; inhibition, % at 20 µM;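 active means at least 40% inhibition at 20 µM here, with at most 30% in a related deaminase screen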;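 further: plate controls were A3A with DMSO for no effect and wells lacking A3A enzyme for full effect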
# PHOSPHO1 block = PubChem AID 1565. hit rate 1.1% among 290,000. Phosphoethanolamine/phosphocholine phosphatase (Homo sapiens), Q8TCT1. recombinant PHOSPHO1, absorbance phosphatase assay. inhibition, % at 13.3 µM; in the data active means inhibition above about 60%
# Target sequence (Q8TCT1 whole entry, looked up): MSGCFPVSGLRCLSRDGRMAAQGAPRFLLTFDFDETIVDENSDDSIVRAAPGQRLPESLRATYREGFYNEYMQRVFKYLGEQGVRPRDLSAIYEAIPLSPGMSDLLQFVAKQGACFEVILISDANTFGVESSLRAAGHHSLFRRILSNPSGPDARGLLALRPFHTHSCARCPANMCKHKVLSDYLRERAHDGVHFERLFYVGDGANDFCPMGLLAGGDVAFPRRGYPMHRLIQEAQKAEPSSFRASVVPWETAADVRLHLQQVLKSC
# MITF TRPM1 HTS = activators of MITF-driven TRPM1 promoter reporter, primary screen, cell-based, SK-MEL-5, luciferase, single point. SK-MEL-5 TRPM1-promoter luciferase, 24 h; % of positive control, neutral wells = 0. activation, % at 12.5 µM. hit rate 0.75% among 300,000;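 active means mean activation of at least 80% with every replicate also reaching 80%; inconclusive means mean reaches 80% but some replicate falls short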;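 further: 0% = neutral control wells and 100% = parthenolide positive control wells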
# esBAF inh = Bmi1 luciferase reporter increase in mESCs, primary screen, esBAF inhibitor project, mouse ES cells, Bmi1 luciferase knock-in, single point. 24 h; 100% = twice the neutral-well signal. reporter increase, % at 12.5 µM. hit rate 2% among 350,000. AID 602393, 2012; in the data active means activation above about 40%; inconclusive means no clear call, values can overlap the other calls;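 further: 0% = median of the plate's neutral control wells and 100% = double that signal; a rise in the Bmi1 reporter signal indicates esBAF inhibition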
# Numbers without * were called inactive; ? = inconclusive; · = no result given; ! = a repeat was not active.
SMILES,A3G deaminase,Wnt bcat act,APOBEC3A inh,PHOSPHO1 block,MITF TRPM1 HTS,esBAF inh
COC(=O)c1c(-c2ccc(SC)cc2)sc2ccccc12,-5,22,0,·,55,70*
O=C(OCc1ccccc1)c1ccccc1,-6,0,-1,·,·,14
C[C@H](CO)N1C[C@H](C)[C@@H](CN(C)Cc2cccnc2)Oc2ncc(C#CCc3ccccc3)cc2C1=O,·,·,·,·,·,-6
Cc1cc(C)n(-c2nnc(NC34CC5CC(CC(C5)C3)C4)nn2)n1,-7,·,-4,-11,138*,58*
O=c1[nH]cnc2cc(-c3ccccc3)sc12,-8,·,-1,6,·,42*
O=C(O)c1ccc(N=Nc2c(O)[nH]c3cc(Cl)ccc23)cc1,-8,53*,-1,-44,64,·
C=CCc1ccc(OCCn2nnc3ccccc32)c(OC)c1,24,14,-3,-183,·,7
CC(=O)N1[C@H](C(=O)N2CCCCC2)[C@@H](CO)[C@@H]2Cn3c(ccc(-c4ccccc4)c3=O)[C@@H]21,·,·,·,·,·,-2
Cn1c(Cc2cccs2)nnc1SCc1nc2ccccc2[nH]1,-7,·,-17,41,-8,-2
COc1ccc(CNC(=O)c2ccc(Br)cc2)cc1,-4,5,1,36,·,·
C[C@H](CO)N1C[C@H](C)[C@@H](CN(C)CC2CCCCC2)Oc2ccc(NS(=O)(=O)c3ccccc3)cc2CC1=O,·,·,·,·,·,6
Fc1ccc(-c2nc3ccc(Br)cn3c2Cc2ccccc2C(F)(F)F)cc1,·,13,·,·,·,39
C#CCSc1nccc(-c2nn(-c3ccc(C)cc3)ccc2=O)n1,1,·,2,81*,-4,·
CC(=O)C(Sc1ccc2nnc(-c3ccc(F)cc3)n2n1)C(C)=O,-13,-2,-8,89*,14,7
Cc1ccc(NC(=O)c2cc3ccccc3o2)cc1Cl,-5,-2,-6,29,104*,?
CCCOc1ccc(C(=O)Nc2nc(C)c(Cc3ccc4c(c3)OCO4)s2)cc1,-5,1,-1,-7,20,·
COc1ccccc1Nc1nc(C)cs1,-4,0,-2,56,89*!,16
Cc1ccc(C(=O)Nc2ccccc2C(=O)NC(Cc2c[nH]c3ccccc23)C(=O)O)cc1 (stereo not given),-1,-1,0,10,-3,·
COC(=O)C1=C(C)N(Cc2cccc(C(F)(F)F)c2)C(=NCc2ccc3c(c2)OCO3)NC1CCc1ccccc1 (stereo not given),·,0,·,·,·,·
CCNC(=O)Nc1ccc2c(c1)C(=O)N(C)[C@@H]1CC[C@H](CC(=O)NCCN3CCCC3)O[C@@H]1CO2,·,·,·,·,·,0
CCOC(=O)/C=C(C)\C=C\c1c[nH]c2ccccc12,-4,5,-1,20,·,·
CCOc1ccc(NC(=O)c2csc3c2CCCC3)cc1,-10,46*,-4,-1,·,78*
Oc1[nH]c2ccccc2c1N=Nc1cccc(Cl)c1,-5,17,3,34,35,52*
Nc1[nH]n(-c2ccccc2)c(=O)c1N=Nc1ccccc1[N+](=O)[O-],-1,61*,1,5,128*,·
Cc1cc(Cl)cc2sc(NC(=O)c3ccco3)nc12,4,·,-1,10,88*,17
CC1(C(=O)NS(=O)(=O)c2cccc(C#N)c2)CCN1C(=O)C1CCCCC1 (stereo not given),·,35*,·,·,·,0
Cc1ccccc1OCC(=O)NNC(=S)NC(=O)c1ccco1,15,-2,2,99*,-15,-2
S=c1[nH]ncc2ccccc12,-1,2,-2,67*,-4,3
